According to PubChem BioAssay (NCI):
About 83,000 compounds went through this panel and 20% of them were active in at least one assay; those are over-represented in the sample as a whole.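 The endpoint reported here, percent growth, reads 100 for growth as untreated, 0 for no net growth and -100 for all cells dead.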 Active and inactive are the calls of the source. How the source made its calls: active means growth percent below 10; inactive means the rest.

Key:
Experiment in all cases: NCI-60 one-dose screen, 48 h (100 = growth as untreated, 0 = no growth, -100 = all killed)
Conditions in all cases: 10 µM
[1] = test system: SK-MEL-2 melanoma
[2] = test system: EKVX NSCLC
[3] = test system: SN12C renal
[4] = test system: UO-31 renal
[5] = test system: ACHN renal
[6] = test system: CAKI-1 renal
[7] = test system: A498 renal
[8] = test system: CCRF-CEM leukemia
[9] = test system: SR leukemia
[10] = test system: RPMI-8226 leukemia
[11] = test system: OVCAR-8 ovarian
[12] = test system: OVCAR-5 ovarian
[13] = test system: OVCAR-4 ovarian
[14] = test system: SK-OV-3 ovarian
[15] = test system: IGROV1 ovarian
[16] = test system: OVCAR-3 ovarian
[17] = test system: HS 578T breast
[18] = test system: NCI/ADR-RES ovarian
[19] = test system: TK-10 renal
[20] = test system: MOLT-4 leukemia

Measured: growth

CC(C)(C)c1ccc(NCc2cn(-c3ccc(C(=O)O)cc3)nc2-c2ccc(C#N)cc2)cc1
inactive: [1] 53.1% | [3] 16.1% | [4] 35.7% | [5] 27% | [6] 34.4% | [7] 58.2% | [8] 16.3% | [10] 14.6% | [11] 28.5% | [12] 32.6% | [13] 36.7% | [14] 112% | [15] 36.5% | [16] 19.7% | [17] 37.4% | [18] 11.7%
active: [2] -36.7% | [9] 5.39%

Cc1ccc(C(=O)Nc2ccc(-n3c(C)nc4c(cnn4-c4ccccc4)c3=O)cc2)cc1
inactive: [1] 78.3% | [2] 30.5% | [3] 73.3% | [19] 82.3% | [5] 61.8% | [6] 72.4% | [7] 87.3% | [8] 46.3% | [20] 34.3% | [10] 58.4% | [11] 76.8% | [12] 86% | [13] 49.8% | [14] 97.4% | [15] 71.6% | [16] 97% | [17] 84.8% | [18] 52.7%

CNC(=O)c1cccc(N2CCc3c2ccc(NC(=O)Nc2ccc(N4CCN(C)CC4)c(C(F)(F)F)c2)c3F)c1
active: [1] -53.2% | [2] -87% | [3] -91.5% | [4] -100% | [5] -100% | [6] -81.5% | [8] -42.1% | [10] -41.1% | [11] -83.4% | [12] -85.1% | [13] -86.1% | [15] -91.7% | [16] -80% | [17] -1.44% | [18] -79.2%
inactive: [7] 39.3% | [14] 45.3%

CC[C@@]1(O)C(=O)OCc2c1cc1n(c2=O)Cc2c-1nc1cc(F)c(C)c3c1c2[C@@H](N)CC3
inactive: [2] 15.4% | [8] 13.4% | [17] 51.3%
active: [1] -29.2% | [3] 1.83% | [4] -82.4% | [5] -57.8% | [6] -22.9% | [7] -89.6% | [10] -3.74% | [11] -38.3% | [12] -12.5% | [13] -4.52% | [14] -32% | [15] -47.8% | [18] -12.2%

Cc1ccc(-c2cc(-c3cc4ccccc4nc3Cl)[nH]c(=O)n2)cc1
active: [3] 0.368% | [8] -30.1% | [20] -21.6% | [10] -30.1% | [11] -49.3% | [12] -8.44% | [16] 8.33% | [17] 1.21% | [18] -38.8%
inactive: [1] 41% | [2] 27.4% | [19] 26.3% | [5] 38.6% | [6] 24.8% | [7] 57.3% | [13] 48.1% | [14] 51.6% | [15] 28.6%

O=c1[nH]n(C(=S)N/N=C/c2ccc(F)cc2)c(=O)c2ccccc12
inactive: [1] 82.7% | [2] 88.2% | [3] 71.2% | [19] 102% | [5] 82.5% | [6] 82% | [7] 105% | [8] 12.8% | [20] 10.7% | [11] 36.4% | [12] 91.2% | [13] 82% | [14] 102% | [15] 90.5% | [16] 32.5% | [17] 91.6% | [18] 31.1%
active: [10] -22.5%

CC(=C(c1ccc(OCCN2CCCCC2)cc1)c1ccc(OCCN2CCCCC2)cc1)c1ccccc1
inactive: [1] 20.2% | [2] 73.6% | [3] 68.6% | [5] 12.7% | [6] 33.7% | [7] 136% | [11] 53.5% | [12] 46.3% | [13] 63.8% | [14] 74.6% | [15] 60.7% | [16] 28.3% | [17] 29.5% | [18] 51.6%
active: [4] 2.17% | [8] -19.2% | [10] -31.3%

COc1cc2c(cc1OC)/C(=C\c1sc(Nc3ccc(O)cc3)nc1O)C(C(=O)O)=N2
inactive: [2] 59.9% | [3] 35.4% | [4] 39.7% | [5] 37.8% | [6] 26.9% | [7] 103% | [8] 19.3% | [20] 25.9% | [9] 17% | [12] 34.6% | [13] 54% | [14] 47.3% | [15] 34.3% | [17] 31% | [18] 85.4%
active: [1] -9.38% | [16] 3.64%

Cc1ccc(C(C)C)cc1NC(=O)c1ccccc1N(C)C
inactive: [1] 86.8% | [2] 81.1% | [3] 88.1% | [4] 76.4% | [5] 88.4% | [6] 70.6% | [7] 100% | [8] 80.1% | [10] 72.6% | [11] 101% | [12] 86.6% | [13] 90% | [14] 93.7% | [15] 88.6% | [16] 103% | [17] 110% | [18] 74.6%

C[C@H]1[C@H](C)CC[C@]2(COC(=O)CCC(=O)NCC#CCN3CCNCC3)CC[C@]3(C)C(=CC[C@@H]4[C@@]5(C)CCCNC(C)(C)[C@@H]5CC[C@]43C)[C@H]12
active: [10] -22.9%
inactive: [1] 96.3% | [2] 73.4% | [3] 64.9% | [4] 42.9% | [5] 59.4% | [6] 49.1% | [8] 12.5% | [11] 69% | [12] 53.8% | [14] 51.4% | [15] 44.3% | [16] 75.6% | [18] 66.9%

COC[C@@H](CC(C)C)N=C1N/C(=C\c2ccc3ncsc3c2)C(=O)N1C
inactive: [2] 15% | [11] 17.6% | [13] 29.3% | [17] 15.4%
active: [1] -82.2% | [3] 9.83% | [4] -19.4% | [5] -1.55% | [6] 2.83% | [7] -15.4% | [8] 7.03% | [10] 3.65% | [12] -6.76% | [14] 0.794% | [15] 9.21% | [16] 3.27% | [18] 0.43%

CC(C)C1=C[C@@]23CC[C@@H]4[C@](C)(CCC[C@]4(C)C(=O)NCc4ccccc4)[C@H]2C[C@@H]1[C@H]1C(=O)OC(=O)[C@H]13
inactive: [1] 47% | [2] 33.9% | [3] 52.1% | [4] 43.4% | [5] 25.7% | [6] 77.1% | [7] 85.2% | [8] 16.7% | [20] 15.5% | [10] 24.7% | [11] 42.7% | [12] 93.6% | [14] 74.5% | [15] 31.1% | [16] 42% | [17] 44.6% | [18] 37.4%
active: [9] 6.39%

COc1ccc(-c2cc(C(=O)N=Nc3c(O)[nH]c4ccc(Br)cc34)c3ccccc3n2)cc1
inactive: [1] 122% | [2] 44.4% | [4] 43.2% | [5] 24.5% | [6] 57.1% | [7] 143% | [8] 18.9% | [10] 38.7% | [12] 51.3% | [13] 51% | [14] 114% | [15] 12.3% | [17] 61.6% | [18] 43.2%
active: [3] 5.56% | [9] 3.37% | [11] 8.79% | [16] 8.75%

Cc1ccc(-c2nc3ccc(C(=O)N=Nc4c(O)[nH]c5ccc([N+](=O)[O-])cc45)cc3[nH]2)cc1
inactive: [1] 101% | [2] 101% | [3] 48.8% | [4] 81.7% | [5] 97% | [6] 95.9% | [7] 116% | [8] 61.2% | [10] 104% | [12] 101% | [13] 55.2% | [14] 78.9% | [15] 89.2% | [16] 21.9% | [17] 74.6% | [18] 103%

COc1ccc2nc(Cl)c(-c3cc(-c4ccccc4)nc(N)n3)cc2c1
inactive: [1] 69.5% | [2] 59.8% | [3] 10% | [19] 74.4% | [5] 55.4% | [6] 60.4% | [7] 84.8% | [12] 51.4% | [13] 83.7% | [14] 95.1% | [15] 52.5% | [16] 12.1% | [17] 59.3%
active: [8] -4.77% | [11] -68.4% | [18] -43.1%

O=C1Nc2cc(Cl)ccc2/C1=C/c1ccc(OCc2ccc(Br)cc2F)cc1
inactive: [20] 10.3% | [12] 25.2%
active: [1] -47.2% | [2] -13.7% | [3] -48.2% | [19] -54.8% | [5] -79.9% | [6] -59% | [7] -46.4% | [8] 5.01% | [10] 0.87% | [11] -79.6% | [13] -53.8% | [14] -20.3% | [15] -41.9% | [16] -82.1% | [17] -16.8% | [18] -71%

N#Cc1c(NC(=O)c2ccc(C(O)(C(F)(F)F)C(F)(F)F)cc2)sc2c1CCC(=O)C2
inactive: [7] 13.6%
active: [1] -27.4% | [2] -89.6% | [4] -98.8% | [19] 2.24% | [5] -98.3% | [6] -68.9% | [8] 1.92% | [20] -40.9% | [9] -6.36% | [10] 6.42% | [11] -7.08% | [12] -60.8% | [13] -29.6% | [14] -38.9% | [15] -27.6% | [16] -53.1% | [17] -22% | [18] -60.4%
